Drawing on PMC5700166, this text covers binding signal for 23 sequences.

The experiment addresses T1, GST-Dm-Relish (Drosophila melanogaster, UniProt Q94527 99-473).
T1 sequence: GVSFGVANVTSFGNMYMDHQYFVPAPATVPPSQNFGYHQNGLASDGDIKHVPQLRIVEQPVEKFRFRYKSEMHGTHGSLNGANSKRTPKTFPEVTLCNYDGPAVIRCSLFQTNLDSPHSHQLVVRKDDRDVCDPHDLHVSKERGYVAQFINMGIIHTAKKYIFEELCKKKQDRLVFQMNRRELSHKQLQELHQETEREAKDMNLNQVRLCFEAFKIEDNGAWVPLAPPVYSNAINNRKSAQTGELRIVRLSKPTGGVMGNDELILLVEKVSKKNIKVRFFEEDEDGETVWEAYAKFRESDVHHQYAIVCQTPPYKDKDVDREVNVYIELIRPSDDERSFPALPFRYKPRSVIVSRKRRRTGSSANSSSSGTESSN
The experiment can be described thus: protein-binding microarray (PBM); PBM: ~300 nM protein, 6 mM HEPES pH 7.8, 80 mM KCl, 0.5 mM EDTA, 0.5 mM EGTA, 6% glycerol, 35 ng/ul poly-dIdC, 1% milk, 1 h, room temperature; Ap Aiptasia and Nv Nematostella (sea anemones) / Co Capsaspora / Aq Amphimedon (sponge) / Dm Drosophila / Hu human; RHD is the Rel homology domain; high values mean tight binding. The note with it: dsDNA, one strand shown.

Turning to “CCGATTAACATCAGAAAATTACATGATGTTAATCGGGTCTTGATTCGCTTGACGCTGCTG”, the binding signal is 3.43 z-score.
Sequence “CCGATTAACATCACAGAAAATCCTGATGTTAATCGGGTCTTGATTCGCTTGACGCTGCTG” showed a binding signal of 1.19 z-score.
For “CCGATTAACATCAGTGAATTCCATGATGTTAATCGGGTCTTGATTCGCTTGACGCTGCTG”, the binding signal worked out at 2.81 z-score.
In the case of “CCGATTAACATCAGGCCTTTCCATGATGTTAATCGGGTCTTGATTCGCTTGACGCTGCTG” it was 1.71 z-score.
The sequence “CCGATTAACATCAAAATTCCATATGATGTTAATCGGGTCTTGATTCGCTTGACGCTGCTG” had a binding signal of 1.14 z-score.
With “CCGATTAACATCAGGAAATCACATGATGTTAATCGGGTCTTGATTCGCTTGACGCTGCTG”, the binding signal amounted to 7.1 z-score.
“CCGATTAACATCACGGAAAATACTGATGTTAATCGGGTCTTGATTCGCTTGACGCTGCTG” yielded a binding signal of 1.21 z-score.
With “CCGATTAACATCAGGATTTTACATGATGTTAATCGGGTCTTGATTCGCTTGACGCTGCTG”, the binding signal was 3.35 z-score.
For the sequence “CCGATTAACATCAGTTTTTTCCATGATGTTAATCGGGTCTTGATTCGCTTGACGCTGCTG”, the binding signal is 1.54 z-score.
With “CCGATTAACATCAGGAAAGAACATGATGTTAATCGGGTCTTGATTCGCTTGACGCTGCTG”, the binding signal stood at 3.57 z-score.
The sequence “CCGATTAACATCAGTAGTTTCCATGATGTTAATCGGGTCTTGATTCGCTTGACGCTGCTG” gave a binding signal of 1.79 z-score.
Take “CCGATTAACATCACGTAAAATCCTGATGTTAATCGGGTCTTGATTCGCTTGACGCTGCTG”: the binding signal came out at 1.05 z-score.
As to “CCGATTAACATCACGTGGATTCCTGATGTTAATCGGGTCTTGATTCGCTTGACGCTGCTG”, the binding signal was determined as 1.66 z-score.
The sequence “CCGATTAACATCATGTGGTTCTCTGATGTTAATCGGGTCTTGATTCGCTTGACGCTGCTG” gave a binding signal of 1.1 z-score.
Sequence “CCGATTAACATCAAGGAAAATACTGATGTTAATCGGGTCTTGATTCGCTTGACGCTGCTG” displayed a binding signal of 1.2 z-score.
In the case of “CCGATTAACATCAAATTTTCCACTGATGTTAATCGGGTCTTGATTCGCTTGACGCTGCTG” it was 1.2 z-score; in that of “CCGATTAACATCAGGAAAAACACTGATGTTAATCGGGTCTTGATTCGCTTGACGCTGCTG”, 2.61 z-score.
In the case of “CCGATTAACATCAGTAATTTACATGATGTTAATCGGGTCTTGATTCGCTTGACGCTGCTG” it was 6.73 z-score; in that of “CCGATTAACATCACGTAAATCCATGATGTTAATCGGGTCTTGATTCGCTTGACGCTGCTG”, 1 z-score.
“CCGATTAACATCAGTATTTTCCATGATGTTAATCGGGTCTTGATTCGCTTGACGCTGCTG”: the binding signal is 1.33 z-score.
“CCGATTAACATCACGAAAAATCCTGATGTTAATCGGGTCTTGATTCGCTTGACGCTGCTG” registered a binding signal of 1.48 z-score.
With “CCGATTAACATCACGTGAATTCCTGATGTTAATCGGGTCTTGATTCGCTTGACGCTGCTG”, the binding signal was determined as 2.84 z-score.
In turn, “CCGATTAACATCAGTGAACCACATGATGTTAATCGGGTCTTGATTCGCTTGACGCTGCTG” yielded a binding signal of 5.69 z-score.
